High-throughput results (PubChem BioAssay)
BoNT-A LC inh2 = BoNT/A light chain protease inhibitors, primary screen, biochemical, flow cytometry, MLPCN library; AID 588499, 2011; inhibition, % at 10 µM; multiplex microsphere protease substrate cleavage; Botulinum neurotoxin type A light chain protease (Clostridium botulinum A str. ATCC 3502); 360,000 compounds, 0.17% hits
SARS 3CLpro inh = SARS-CoV 3CLpro protease inhibitors, primary screen, biochemical, quenched FRET. AID 1706, 2009. inhibition, % at 6 µM. recombinant SARS-CoV 3CLpro, quenched FRET peptide cleavage. Replicase polyprotein 1ab (Severe acute respiratory syndrome coronavirus), P0C6X7. 290,000 compounds, 0.14% hits; in the data active = inhibition above about 12%
BoNT F protease = BoNT/F light chain protease inhibitors, primary screen, biochemical, flow cytometry, MLPCN library; Botulinum neurotoxin type F light chain protease (Clostridium botulinum); Multiplex microsphere protease cleavage assay; inhibition, % at 10 µM; 360,000 compounds, 0.22% hits; AID 588497, 2011; in the data active = inhibition above about 35%, passing the limit was not always enough; inconclusive = no clear call, values can overlap the other calls
Autofluor counter = counter-screen for toxin protease inhibitors: compound fluorescence; compound autofluorescence counterscreen, microsphere flow cytometry; stronger effect = higher value; fluorescence intensity (test concentration not listed); 360,000 compounds, 3.1% hits; in the data active = fluorescence intensity above about 16000; inconclusive = no clear call, values can overlap the other calls
Anthrax LF inh2 = Bacillus anthracis LF protease inhibitors, primary screen, biochemical, multiplex microsphere, MLPCN library; Lethal factor (Bacillus anthracis), P15917; multiplex microsphere protease cleavage assay; inhibition, % at 10 µM; 360,000 compounds, 0.12% hits; AID 588501, 2011
VHR inh abs = VHR1 phosphatase inhibitors, primary screen, biochemical, absorbance, uHTS; recombinant VHR phosphatase, pNPP absorbance; inhibition, % at 13.3 µM; Dual specificity protein phosphatase 3 (Homo sapiens), P51452; 290,000 compounds, 0.52% hits; in the data active = inhibition above about 50%
Of the large screens only hits and unclear results are named; the others gave an inactive call. A selection: hits, their analogues and other compounds. The true share with any hit is near 3.9%. Rule as the data show it, unless noted: active = inhibition above about 30%; inconclusive = no clear call, values can overlap the other calls; inactive = below that.

C=CCOc1ccccc1C1NC(=O)NC(C)=C1C(=O)NCc1ccccc1 (stereo not drawn)	BoNT-A LC inh2 inconclusive, Autofluor counter 17255
CC(=O)Nc1cccc(C(=O)Nc2cccc3ncccc23)c1	none
Cc1cc(C)cc(N(C(C)C(=O)NCCC2=CCCCC2)S(C)(=O)=O)c1 (stereo not drawn)	Autofluor counter 23149
CN(C)/C=C1\C(=O)N(c2ccc(Cl)cc2)CS1(=O)=O	Autofluor counter 23839
CCOC(=O)c1nc(NNC(=O)c2ccc([N+](=O)[O-])cc2)sc1C	BoNT F protease inconclusive, VHR inh abs 51
CCn1c(=O)cc(OCC(=O)NCCc2cccc(C)c2)c2ccccc21	none
Cc1ccccc1/C=N/Nc1nc2ccccc2c(=O)n1O	none
O=C(COc1ccccc1Cl)NCCCNC(=O)c1cnccn1	none
COc1ccc(-c2cn3c(C)c(C(=O)Nc4ccncc4)sc3n2)cc1	none
CC(OC(=O)C1CCCO1)C(=O)NC1CCCC1 (stereo not drawn)	Autofluor counter 19071
CC(=NNC(=S)N(Cc1ccccn1)Cc1ccccn1)c1cnccn1	BoNT F protease 44.9, Anthrax LF inh2 40.0 (no result: SARS 3CLpro inh, VHR inh abs)
O=C(N[C@H]1C/C=C\C[C@H](CC(=O)N(CCO)Cc2ccccc2)C(=O)N[C@@H](c2ccccc2)COC1=O)OCC1c2ccccc2-c2ccccc21	none (no result: SARS 3CLpro inh, VHR inh abs)
CC(C)N(C)NC(=S)Nc1ccccc1	none
O=C(Nc1ccc2oc(-c3ccccc3)nc2c1)c1ccc2c(c1)OCCO2	Autofluor counter 22968
Cc1nc2c(C(=O)N3CCC4(CC3)OCCO4)cnn2c(C)c1Cc1cccc(Cl)c1	none
O=C(CSc1nnnn1-c1ccccc1)NCc1cccs1	Autofluor counter 16730
Cc1ccc(C(=O)NCCc2nnc3c(C(F)(F)F)cc(Cl)cn23)o1	none
O=C(O)c1ccccc1C(=O)Nc1ccc(Nc2ccccc2)cc1	none (no result: SARS 3CLpro inh, VHR inh abs)
CCCCN(C)c1c(C)nc2ccc(C(=O)Nc3cc(-c4ccccc4)ccc3OC)cn12	none (no result: SARS 3CLpro inh, VHR inh abs)
CC1(C)CC(=NNC(=O)c2n[nH]c3c2CCC3)CC(C)(C)N1	BoNT F protease 37.1
CS(=O)(=O)Nc1ccc(C(=O)Nc2ccc3c(c2)OCCO3)cc1	Autofluor counter 20301
CC(C)Oc1ccc(C2c3c(oc4ccccc4c3=O)C(=O)N2CCCN2CCOCC2)cc1 (stereo not drawn)	BoNT-A LC inh2 inconclusive, Autofluor counter 24300
CCOC(=O)c1c(C)c(C(=O)Nc2ccc3c(c2)OCCO3)c(C)n1C	BoNT-A LC inh2 inconclusive, Autofluor counter 23007
COc1ccc(Cl)c(OC)c1C(=O)NC(=O)Nc1c(F)cc(F)cc1F	none
CC(=O)c1ccc(NC(=O)CSC(C)C)cc1	Autofluor counter 22011
Brc1ccc(-n2cnc(-c3ccccc3)c2)cc1	VHR inh abs 57.3
CN(c1ccccc1C(=O)Nc1ccc(S(=O)(=O)N2CCCC2)cc1)S(C)(=O)=O	none
Cc1cc(C(=O)COc2cccc(-n3cnnn3)c2)c(C)n1-c1ccccc1	Autofluor counter 16603
CCOC(=O)C1=C(C)OC(N)=C(C#N)C1c1cccs1 (stereo not drawn)	none
CCC(OC(=O)CCc1nc2ccccc2[nH]c1=O)C(=O)c1ccccc1 (stereo not drawn)	Autofluor counter 17407
C=CCOc1ccc(C2c3c(oc4ccccc4c3=O)C(=O)N2CCCN2CCOCC2)cc1 (stereo not drawn)	none
CC(=O)c1cccc(NC(=O)c2cc(-c3ccc(F)cc3)on2)c1	Autofluor counter 19126
O=C(Nc1c2c(nn1-c1ccc(F)cc1)CS(=O)(=O)C2)C12CC3CC(CC(C3)C1)C2	BoNT-A LC inh2 inconclusive, Autofluor counter 24380
Cc1cc(-c2ccccc2)nc(N2CCC(C(=O)NC(C)C)CC2)n1	Autofluor counter 16521
CC(CN1CCN(C)CC1)OC(=O)c1ccc(Cl)cc1Cl (stereo not drawn)	BoNT-A LC inh2 inconclusive, Autofluor counter 16186
COC(=O)COc1cccc(-n2cnnn2)c1	none
CCOC(=O)C1CCCN(C(=O)c2ccc3c(=O)n(CCOC)c(=S)[nH]c3c2)C1 (stereo not drawn)	Autofluor counter 20489
O=[N+]([O-])c1cccc(C=NNc2ccccc2)c1	none (no result: SARS 3CLpro inh, VHR inh abs)
Cn1c(SCC(=O)Nc2cccc(F)c2)nc2c([nH]c3ccccc32)c1=O	none
COc1nc(NCCO)nc(Nc2ccccc2F)n1	none
COc1ccc(C2C(C#N)=C(N)N(N(C)C)C3=C2C(=O)CCC3)cc1 (stereo not drawn)	BoNT F protease 56.8
CC12CC3CC(C)(C1)CC(C(=O)Nc1nn[nH]n1)(C3)C2	BoNT-A LC inh2 inconclusive, Autofluor counter 19766
CC(C)CN(Cc1cc2ccccc2[nH]c1=O)C(=O)c1cccnc1	BoNT-A LC inh2 inconclusive, Autofluor counter 22057
CC(=O)c1c(C)[nH]c(C(=O)OCC(=O)NCC(C)C)c1C	none
O=C(OCN1C(=O)c2ccccc2C1=O)c1cccc(OC(F)F)c1	none
O=C(NCCCn1ccnc1)c1ccc(-c2cccc(C(F)(F)F)c2)o1	none (no result: SARS 3CLpro inh, VHR inh abs)
CCCCn1c(SCC(=O)NC(C)(C)C)nnc1-c1ccco1	none
CC(=O)CSc1nnc(-c2ccc(S(=O)(=O)N3CCOCC3)cc2)n1C	none
CCc1ccc(-c2nc(NC(=S)NC(=O)c3cccs3)sc2C)cc1	Autofluor counter 23514
COc1ccc(-c2n[nH]c(=S)n2Cc2ccco2)cc1	Autofluor counter 21139
O=C(NCCc1c[nH]c2ccccc12)C1CCC(=O)N(CCc2cccc(F)c2)C1 (stereo not drawn)	none
C=C(C)C1Cc2c(C)nn(-c3cc(C)c4ccccc4n3)c2C1 (stereo not drawn)	none (no result: BoNT-A LC inh2, BoNT F protease, Autofluor counter, Anthrax LF inh2, VHR inh abs)
CC(C)Cn1c(N2CCN(CC(=O)Nc3ccc(Cl)cc3)CC2)nc2ccccc21	none
O=C(NCCC1=CCCCC1)c1ccc(Cl)cc1	none (no result: BoNT-A LC inh2, BoNT F protease, Autofluor counter, Anthrax LF inh2)
CCOC(=O)c1ccc(NC(=O)NCc2ccccn2)cc1	none
CCCc1cc(=O)[nH]c(SCC(=O)Nc2cc(S(=O)(=O)N3CCCCC3)ccc2C)n1	Autofluor counter inconclusive (no result: SARS 3CLpro inh, VHR inh abs)
O=C(CN1C(=O)CSc2ccc(S(=O)(=O)N3CCCCC3)cc21)NCc1ccccc1Cl	VHR inh abs 56
O=C(c1cc(-c2ccc3c(c2)OCO3)on1)N1CCN(c2ccc(F)cc2)CC1	none
C/C(=C\C(=O)c1ccc(Cl)cc1)Nc1ccc(N2CCOCC2)cc1	Autofluor counter 16147
COc1ccc(N2CCN(Cc3nc(N)nc(Nc4ccc(C)c(Cl)c4)n3)CC2)cc1	Autofluor counter 21102
O=C(O)C1CCCCC1C(=O)NCc1ccccn1 (stereo not drawn)	none
COC(=O)[C@@]12CCCN1[C@H](c1ccc(-c3ccccc3)cc1)[C@@H]1C(=O)N(C)C(=O)[C@@H]12	none (no result: SARS 3CLpro inh, VHR inh abs)
O=C(NCCCn1ccnc1)c1ccco1	Autofluor counter 24362
CCOc1ccc(-c2c[n+](=O)c3c(n2[O-])CCCC3)c(OCC)c1	Autofluor counter 19889
CCCCOC(=O)CCc1nc2ccccc2[nH]c1=O	Autofluor counter 18710
COc1ccc(C2SCC(=O)Nc3c2c(=O)[nH]n3C2CCCCCC2)cc1OC (stereo not drawn)	BoNT-A LC inh2 inconclusive, Autofluor counter 18575
Clc1cccc(Oc2ncc(CN3CCOCC3)s2)c1	Autofluor counter 21630
